Measured values reported in PubChem BioAssay (Tox21).
Records with an inconclusive call do not appear. Calls of active or inactive are those of the source. Unless noted, calls follow the shape of the full dose curve.

How the values were obtained:
[1] = Nuclear factor erythroid 2-related factor 2/antioxidant responsive element (Nrf2/ARE) small molecule agonists: qHTS cell viability counter screen in human keratinocytes (AID 1919968; active = well fitted curve in the direction sought with a large enough effect in the repeat runs; an effect the other way counts as inactive or inconclusive; also: nearly all actives have a fitted effect of over 55% in size; also: potency is read from the fitted curve at half-maximal effect)
Method in brief: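 Parallel cytotoxicity read: KeratinoSens HaCaT cells, compound treatment 23 h, viability by CellTiter-Fluor fluorescence 1 h post-reagent.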

[2] = Nuclear factor erythroid 2-related factor 2/antioxidant responsive element (Nrf2/ARE) small molecule agonists: luciferase reporter gene qHTS assay in human keratinocytes (AID 1919969); also: nearly all actives have a fitted effect of over 35% in size; also: potency is read from the fitted curve at half-maximal effect
[3] = target: Gonadotropin-releasing hormone receptor (Homo sapiens) (UniProt P30968); test: Human gonadotropin-releasing hormone receptor (GnRHR) small molecule agonists, calcium flux assay in GnRHR-HEK293 cells (AID 1920063); also: nearly all actives have a fitted effect of over 35% in size
Sequence of Gonadotropin-releasing hormone receptor (Homo sapiens) (P30968 whole entry, looked up): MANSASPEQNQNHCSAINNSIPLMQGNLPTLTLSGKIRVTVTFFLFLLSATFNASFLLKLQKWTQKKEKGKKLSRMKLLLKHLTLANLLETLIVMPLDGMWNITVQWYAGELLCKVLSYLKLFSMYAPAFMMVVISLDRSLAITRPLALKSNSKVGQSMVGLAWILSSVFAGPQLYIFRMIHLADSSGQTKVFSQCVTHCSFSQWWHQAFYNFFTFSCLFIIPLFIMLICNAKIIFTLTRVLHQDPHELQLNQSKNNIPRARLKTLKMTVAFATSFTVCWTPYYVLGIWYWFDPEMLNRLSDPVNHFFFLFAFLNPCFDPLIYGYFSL
Method in brief: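 Calcium flux, agonist mode, human GnRHR stably integrated in HEK293; dye 1 h at 37 C before compound; Ex/Em=480/540 kinetic read, 3 min; 15 concentrations, triplicate.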

[4] = target: KiSS-1 receptor (Homo sapiens) (UniProt Q969F8); test: Human kisspeptin (KISS1R) small molecule agonists, calcium flux assay in KISS1R-HEK293 cells (AID 1920064; active = well fitted curve in the direction sought with a large enough effect in the repeat runs; an effect the other way counts as inactive or inconclusive)
Sequence of KiSS-1 receptor (Homo sapiens) (Q969F8 whole entry, looked up): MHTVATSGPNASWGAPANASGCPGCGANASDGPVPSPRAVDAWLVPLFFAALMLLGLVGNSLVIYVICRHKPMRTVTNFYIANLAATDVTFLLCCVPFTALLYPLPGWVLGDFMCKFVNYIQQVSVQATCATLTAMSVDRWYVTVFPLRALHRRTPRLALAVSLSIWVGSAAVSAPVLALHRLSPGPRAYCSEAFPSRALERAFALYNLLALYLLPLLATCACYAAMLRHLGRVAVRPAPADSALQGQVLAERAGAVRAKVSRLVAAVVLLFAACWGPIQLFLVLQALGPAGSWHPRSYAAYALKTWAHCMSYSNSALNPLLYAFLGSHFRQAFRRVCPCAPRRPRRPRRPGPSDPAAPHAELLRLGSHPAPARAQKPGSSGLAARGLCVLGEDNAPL
Method in brief: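 Triplicate 15-concentration series were applied to dye-loaded human KISS1R HEK293 cells, and agonist-evoked calcium fluorescence was captured for 3 min.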

[5] = G protein-coupled receptor (GPCR) small molecule agonists, calcium flux assay: HEK293 wild type cell line counter screen (AID 1920065)
Method in brief: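 Non-specific calcium responders were flagged by adding DMSO-dissolved compounds to dye-loaded cells and reading 480/540 nm fluorescence each second for 3 min; ATP served as positive control.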

[6] = p53 small molecule agonists, cell-based qHTS assay with human liver microsomes (AID 1963577);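 also: p53 response element beta-lactamase reporter cells with liver microsomes plus NADPH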
Method in brief: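 In this qHTS, p53 response-element beta-lactamase cells receive test compound together with a microsome/NADPH activating system (0.5 mg/mL final each) and are incubated 16 h at 37 C before LiveBLAzer fluorescence detection.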

[7] = p53 small molecule agonists, cell-based qHTS assay with rat liver microsomes (AID 1963578)
Method in brief: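 Agonist mode in p53RE-bla reporter cells, with compounds co-incubated 16 h at 37 C alongside 0.5 mg/mL rat liver microsomes and 0.5 mg/mL NADPH (final), followed by a 2 h LiveBLAzer detection step.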

[8] = p53 small molecule agonists, cell-based qHTS assay with human liver microsomes: qHTS cell viability counter screen (AID 1963579); also: nearly all actives have a fitted effect of over 45% in size
Method in brief: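 Metabolically activated exposure: compounds, human liver microsomes and NADPH (0.5 mg/mL final apiece) were added to p53RE-bla cells seeded 5 h earlier, left 16 h at 37 C, and then assessed for viability by CellTiter-Glo luminescence.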

[9] = p53 small molecule agonists, cell-based qHTS assay with rat liver microsomes: qHTS cell viability counter screen (AID 1963580); also: nearly all actives have a fitted effect of over 45% in size
Method in brief: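 Counter screen for cytotoxicity under metabolic activation: rat liver microsomes and NADPH, 0.5 mg/mL final each, added with compounds to p53RE-bla HCT-116 cells; 16 h at 37 C, then ATP luminescence read.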

[10] = p53 small molecule agonists, cell-based qHTS assay: qHTS cell viability counter screen (AID 1963581); also: nearly all actives have a fitted effect of over 45% in size
Method in brief: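 Multiplexed with the reporter read, a CellTiter-Glo step (30 min, room temperature) gauges ATP-based viability of HCT-116 p53RE-bla cells after 16 h compound incubation at 37 C.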

[11] = p53 small molecule agonists, cell-based qHTS assay (AID 1963582; active = well fitted activation curve with a large enough effect in the signal ratio in the repeat runs, not every such curve was filed as active; the % refers to the signal ratio)
Method in brief: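 Beta-lactamase reporter cells (p53RE-bla) treated with compounds for 16 h at 37 C; FRET substrate, 2 h, room temperature; fluorescence intensity.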

[12] = target: 5-hydroxytryptamine receptor 2A (Homo sapiens) (UniProt P28223); test: 5-hydroxytryptamine receptor 2A (HTR2A) small molecule antagonists, cell-based qHTS assay (AID 1963586); also: nearly all actives have a fitted effect of over 45% in size; also: potency is read from the fitted curve at half-maximal effect
Sequence of 5-hydroxytryptamine receptor 2A (Homo sapiens) (P28223 whole entry, looked up): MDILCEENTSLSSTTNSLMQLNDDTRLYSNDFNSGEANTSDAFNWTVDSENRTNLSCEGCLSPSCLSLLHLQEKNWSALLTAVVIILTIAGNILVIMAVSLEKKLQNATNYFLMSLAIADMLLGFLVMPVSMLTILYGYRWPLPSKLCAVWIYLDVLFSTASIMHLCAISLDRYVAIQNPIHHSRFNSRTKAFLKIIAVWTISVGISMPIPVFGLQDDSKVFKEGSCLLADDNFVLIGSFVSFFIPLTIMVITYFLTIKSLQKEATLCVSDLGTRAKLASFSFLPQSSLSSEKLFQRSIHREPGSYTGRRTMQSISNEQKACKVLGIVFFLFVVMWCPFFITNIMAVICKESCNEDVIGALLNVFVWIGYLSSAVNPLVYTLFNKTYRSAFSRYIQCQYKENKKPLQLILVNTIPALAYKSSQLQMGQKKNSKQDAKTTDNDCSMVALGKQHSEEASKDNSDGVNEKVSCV
Method in brief: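 CHO cells stably expressing human HTR2A were plated for 18 h at 37 C, then loaded with calcium dye for 1 h. Compounds were preincubated 5 min at room temperature before DOI (4 nM solution) was added. Kinetic fluorescence was read for 3 min.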

[13] = target: 5-hydroxytryptamine receptor 2A (Homo sapiens) (UniProt P28223); test: 5-hydroxytryptamine receptor 2A (HTR2A) small molecule agonists, cell-based qHTS assay (AID 1963587); also: nearly all actives have a fitted effect of over 30% in size; also: potency is read from the fitted curve at half-maximal effect
Method in brief: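 HTR2A-CHO cells, plated 18 h at 37 C/5% CO2, dye-loaded 1 h at 37 C; compounds in DMSO added by pin tool (agonist mode). Intracellular calcium flux read as kinetic fluorescence on FDSS over 2 min at 1 s intervals.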

[14] = target: Muscarinic acetylcholine receptor M1 (Homo sapiens) (UniProt P11229); test: Cholinergic receptor muscarinic 1 (CHRM1) small molecule agonists, cell-based qHTS assay (AID 1963589); also: nearly all actives have a fitted effect of over 35% in size
Sequence of Muscarinic acetylcholine receptor M1 (Homo sapiens) (P11229 whole entry, looked up): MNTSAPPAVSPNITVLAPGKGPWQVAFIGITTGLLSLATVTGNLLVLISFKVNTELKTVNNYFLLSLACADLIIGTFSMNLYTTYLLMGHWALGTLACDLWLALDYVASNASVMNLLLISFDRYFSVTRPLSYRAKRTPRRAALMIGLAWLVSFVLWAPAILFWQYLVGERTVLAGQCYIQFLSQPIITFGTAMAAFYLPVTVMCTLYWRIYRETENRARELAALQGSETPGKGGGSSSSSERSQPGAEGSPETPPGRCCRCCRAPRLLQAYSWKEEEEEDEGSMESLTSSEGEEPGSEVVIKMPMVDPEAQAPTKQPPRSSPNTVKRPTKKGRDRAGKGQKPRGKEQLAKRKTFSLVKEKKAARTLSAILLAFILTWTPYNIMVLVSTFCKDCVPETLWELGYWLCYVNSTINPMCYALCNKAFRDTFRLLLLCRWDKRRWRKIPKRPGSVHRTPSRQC
Method in brief: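 qHTS, 15-point titration, 3 independent runs: compounds pin-transferred onto dye-loaded CHRM1-CHO cells (human M1), calcium fluorescence followed every second to detect agonism.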

[15] = cAMP Responsive Elements (CRE) small molecule agonists, cell-based qHTS assay (AID 1963590)
Method in brief: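 Quantitative HTS for CRE agonists: HEK 293T CRE-bla cells, overnight plating, 3 h compound incubation at 37 C/5% CO2, then 2 h room-temperature LiveBLAzer B/G FRET substrate loading.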

[16] = cAMP Responsive Elements (CRE) small molecule antagonists, cell-based qHTS assay (AID 1963591; active = well fitted inhibition curve with a large enough effect in the signal ratio in the repeat runs, not every such curve was filed as active; the % refers to the signal ratio)
Method in brief: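 Fluorescence intensity from cleaved LiveBLAzer B/G substrate (2 h, room temperature) quantified CRE-bla activity in HEK 293T cells exposed 3 h to compound with 0.25 uM final NKH477.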

[17] = target: Beta-2 adrenergic receptor (Homo sapiens) (UniProt P07550); test: Adrenergic beta2 receptor (ADRB2) small molecule antagonists, cell-based qHTS assay (AID 1963592); also: series mostly up to about 92 µM; nearly all actives have a fitted effect of over 50% in size
Sequence of Beta-2 adrenergic receptor (Homo sapiens) (P07550 whole entry, looked up): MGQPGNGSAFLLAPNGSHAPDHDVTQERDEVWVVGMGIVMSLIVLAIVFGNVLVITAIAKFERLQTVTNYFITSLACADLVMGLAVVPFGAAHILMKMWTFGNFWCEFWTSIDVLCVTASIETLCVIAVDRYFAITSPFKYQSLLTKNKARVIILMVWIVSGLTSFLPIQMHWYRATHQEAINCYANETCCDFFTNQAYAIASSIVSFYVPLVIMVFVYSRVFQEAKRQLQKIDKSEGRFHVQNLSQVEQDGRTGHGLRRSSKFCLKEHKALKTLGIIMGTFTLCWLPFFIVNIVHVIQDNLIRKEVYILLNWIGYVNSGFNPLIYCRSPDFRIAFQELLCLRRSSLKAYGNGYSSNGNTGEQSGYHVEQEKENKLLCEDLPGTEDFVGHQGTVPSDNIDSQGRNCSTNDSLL
Method in brief: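 Assay format: CHO-ADRB2 cells, 18-20hr seeding at 37C/5% CO2, then compound plus 1nM isoproterenol agonist mix for 0.5hr RT. Homogeneous time-resolved fluorescence cAMP detection after 1hr, expressed as 665/615 nm ratio.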

[18] = target: D(2) dopamine receptor (Homo sapiens) (UniProt P14416); test: Dopamine D2 receptor (DRD2) small molecule agonists, cell-based qHTS assay (AID 1963594); also: nearly all actives have a fitted effect of over 35% in size
Sequence of D(2) dopamine receptor (Homo sapiens) (P14416 whole entry, looked up): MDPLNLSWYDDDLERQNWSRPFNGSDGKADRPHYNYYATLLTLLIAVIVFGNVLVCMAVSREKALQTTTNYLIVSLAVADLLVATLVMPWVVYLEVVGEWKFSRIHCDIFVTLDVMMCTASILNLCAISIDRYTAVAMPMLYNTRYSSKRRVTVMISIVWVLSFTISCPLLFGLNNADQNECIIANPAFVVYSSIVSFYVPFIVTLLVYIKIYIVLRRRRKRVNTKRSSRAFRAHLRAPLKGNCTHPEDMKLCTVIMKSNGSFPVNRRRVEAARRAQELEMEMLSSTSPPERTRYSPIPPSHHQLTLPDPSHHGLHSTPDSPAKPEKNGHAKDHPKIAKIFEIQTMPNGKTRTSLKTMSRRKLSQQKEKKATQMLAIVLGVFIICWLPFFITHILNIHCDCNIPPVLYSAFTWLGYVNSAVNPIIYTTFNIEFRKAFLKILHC
Method in brief: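 HEK293 cells stably expressing DRD2 were cultured 24 h at 37 C, then given Ro20-1724 (0.1 mM final) and compounds for 10 min at room temperature. NKH477 (200nM) was then added for 30 min. cAMP was read by HTRF.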

[19] = target: D(2) dopamine receptor (Homo sapiens) (UniProt P14416); test: Dopamine D2 receptor (DRD2) small molecule antagonists, cell-based qHTS assay (AID 1963595; active = well fitted inhibition curve with a large enough effect in the signal ratio in the repeat runs, with a control signal flat; the % refers to the signal ratio)
Method in brief: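 Readout: HTRF cAMP, cAMP-d2 competing with cellular cAMP for anti-cAMP cryptate, read after 1 h. Cells: DRD2-HEK293. Conditions: 0.1 mM Ro20-1724, 12 nM quinpirole, 200 nM NKH477, 30 min RT.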

[20] = target: Muscarinic acetylcholine receptor M1 (Homo sapiens) (UniProt P11229); test: Cholinergic receptor muscarinic 1 (CHRM1) small molecule antagonists, cell-based qHTS assay (AID 1963588); also: nearly all actives have a fitted effect of over 40% in size
Method in brief: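 Compounds were tested at 15 concentrations in three independent runs. Dye-loaded CHRM1-CHO cells were exposed 5 min at room temperature before stimulation by acetylcholine added at 50nM. Intracellular calcium was read kinetically on FDSS for 3 min.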

Measured: Potency

CCCCCCC
not listed: [20]
inactive: all other assays above

O=C(Cn1ccnc1[N+](=O)[O-])NCCO
not listed: [20]
inactive: all other assays above

CCCCCCCCCCOCC(O)CN (configuration not stated)
active: [1] 37.6 µM | [12] 18.3 µM | [13] 9.52 µM
not listed: [15] | [16] | [17]
inactive: all other assays above

CC1CCC(C(C)CS)CC1S (configuration not stated)
not listed: [14]
inactive: all other assays above

O=C1CCCCCCCCCCOCCCCO1
active: [2] 30.6 µM
not listed: [20]
inactive: all other assays above

CCc1cccc(C)c1
not listed: [14] | [15] | [18]
inactive: all other assays above

CCC(C)CCCC(C)(C)O (configuration not stated)
not listed: [20]
inactive: all other assays above

O=C(O)Cc1c(Cl)ccc(Cl)c1Cl
not listed: [15] | [16] | [17]
inactive: all other assays above

CCCC(=O)O[C@]1(C(=O)CC)CC[C@H]2[C@@H]3CCC4=CC(=O)CC[C@]4(C)[C@H]3[C@@H](O)C[C@@]21C
not listed: [15] | [16]
inactive: all other assays above

Nc1nc(CC(=O)O)cs1
not listed: [14] | [15] | [16]
inactive: all other assays above

CCc1ccc(O)c(OC)c1
not listed: [14]
inactive: all other assays above

CC1CCc2cc(F)cc3c(=O)c(C(=O)O)cn1c23 (configuration not stated)
not listed: [14] | [15]
inactive: all other assays above

CC(Oc1cc(Cl)ccc1Cl)C(=O)O (configuration not stated)
not listed: [15] | [16]
inactive: all other assays above

CCOC(=O)[C@H](CCc1ccccc1)N[C@@H](C)C(=O)N1Cc2cc(OC)c(OC)cc2C[C@H]1C(=O)O
not listed: [15] | [16]
inactive: all other assays above

CC1=C(C)C(=O)C(C(CCCCCC(=O)O)c2ccccc2)=C(C)C1=O (configuration not stated)
not listed: [14] | [16]
inactive: all other assays above
